High-throughput results from PubChem BioAssay.
Only a sample is shown.
aSyn 5UTR act: Activators via SNCA 5'UTR binding, MLPCN | alpha-synuclein 5'UTR reporter, activators screen | activity score, % (tested at 7.5 µM), hits read low | actives 7.1% (n = 300,000); in the data active means activity score below about -60%
* marks the source's active call; other numbers are inactive results.

SMILES	aSyn 5UTR act
COc1ccc(C(=O)O/N=C(\N)c2ccc(Cl)cc2)cc1	-195.8*
CCNC(=S)N/N=C/c1cn(Cc2ccccc2F)c2ccccc12	52.0
c1ccc(CCn2cnc3ccccc32)cc1	-90.5*
Cc1occc1C(=O)Nc1ccc2ccccc2c1	-128.5*
c1ccn(-c2ccc(-c3ccn[nH]3)cc2)c1	-164.2*
C=C(C)CNC(=O)c1ccc2nc(Cc3ccc(OC)cc3)oc2c1	-178.1*
Cc1ccc(C2CCN(C(=O)Nc3ccc(F)cc3)C2)cc1 (configuration not stated)	-125.2*
O=[N+]([O-])c1ccccc1/C=C/c1ccc2ccccc2n1	-138.4*
O=C(N/N=C1/CC2C=CCC12)c1ccc(Br)o1 (configuration not stated)	-83.1*
CCCC(=O)N1CCCC(C(=O)c2cccc(OC(C)C)c2)C1 (configuration not stated)	-80.1*
O=C(Nc1nc2ccccc2[nH]1)c1ccccc1F	108.4
CC1(C)CC(=O)c2cnc(N3CCc4ccccc4C3)nc2C1	-217.8*
CCOC(=O)c1sc2nc(-c3cccnc3)ccc2c1N	-149.9*
C/C(=N\NC(=O)c1ccccc1)c1ccccc1Br	-101.7*
N#Cc1ccc(-c2cccs2)nc1SCc1cccnc1	90.3
N/C(=N\OC(=O)c1ccc(Cl)cc1)c1ccc(Cl)cc1	-121.7*
Cc1cnn(C(=S)NCCc2ccccc2)c1	-136.0*
COc1ccccc1N1CCN(C(=O)CSc2ncccc2-c2nc3ccccc3[nH]2)CC1	-68.2*
O=C(Nc1ccc(-c2nc3ccccc3o2)cc1)c1cccnc1	-133.4*
COc1cc(C(=O)Nc2nc3ccccc3s2)ccc1OCc1c(C)noc1C	-110.4*
CCOC(=O)c1c(Cc2ccccc2)c[nH]c1C	-74.8*
Clc1ccccc1CSc1ncn(-c2ccccc2)n1	-185.3*
C/C(=N\Nc1nncc2ccccc12)c1cccc(OC(F)F)c1	-97.4*
COc1cc(OC)cc(-c2nnc(SCc3c(F)cccc3Cl)o2)c1	-101.3*
Cn1c(SCC(=O)c2ccccc2)nnc1-c1cccc(N)c1	-62.0*
SMILES	aSyn 5UTR act
CN(C)S(=O)(=O)c1ccc(C(=O)Nc2nc(-c3cc4ccccc4o3)cs2)cc1	-136.9*
CC(C)(C)c1ccc(OCC(=O)N2CCCCCC2)c(Br)c1	-143.9*
Cc1cc2nc(-c3cccnc3SCC(=O)NC(C)C)[nH]c2cc1C	-122.2*
Brc1ccc(-c2nnc(-c3cccc(Br)c3)o2)cc1	-127.2*
O=C(O)c1ccc(N/N=C/c2cn(Cc3ccccc3F)c3ccccc23)cc1	-65.2*
O=C(CN1CCCC1)Nc1ccc(NC(=O)Nc2ccccc2Cl)cc1	-126.4*
c1ccc2c(Nc3nnc(-c4ccncc4)s3)cccc2c1	-186.2*
Cc1cccc(NC(=S)N/C(=N/S(=O)(=O)c2ccccc2)c2ccccc2)c1	-103.4*
O=[N+]([O-])c1cccc(N/N=C/c2ccc(N3CCOCC3)cc2)c1	-225.0*
CCN(CC(=O)Nc1ccc2c(c1)OCCO2)C(=O)c1ccc(Cl)cc1Cl	-111.7*
Cc1ccc(Nc2ccc(NCc3ccccc3)nn2)cc1C	-87.4*
COc1c(O)ccc(/C=N/NC(=O)c2ccc3c(c2)OCCO3)c1[N+](=O)[O-]	-110.4*
COc1ccc(/C=C/C(=O)NC(=S)Nc2ccccn2)cc1	-94.4*
Brc1ccc(/C=N/Nc2ccc3ccccc3n2)cc1	-187.4*
COC(=O)c1ccsc1NC(=O)CCc1ccccc1	-109.1*
O=C(CCl)Nc1ccccc1C(=O)Nc1ccc2c(c1)OCO2	-86.9*
O=C(Nc1cc(Cl)ccc1Cl)c1noc2c1CCCC2	-67.3*
CCCCOC(=O)Nc1nc2ccccc2s1	-252.5*
Cc1cc(=O)[nH]c2n[nH]c(-c3ccccc3)c12	-63.4*
O=C(c1ccc2nc(N3CCCCC3)sc2c1)N1CCN(c2ccccn2)CC1	-111.5*
O=C(N/N=C/c1sc2ccccc2c1O)c1cccc2ccccc12	91.6
Cc1nnsc1SCCNC(=O)Nc1ccc(Cl)cc1	-97.8*
CCOC(=O)c1ccc(NC(=O)/C=C/c2cccs2)cc1	-251.1*
O=C(/C=C/c1cccs1)c1ccc(NC(=O)c2cccc(Br)c2)cc1	-84.5*
Cc1nc2ccc3nc(NC(=O)c4ccco4)sc3c2s1	-152.2*
SMILES	aSyn 5UTR act
CCCCN(C(=O)NC(=O)Nc1cccc(C)c1C)S(C)(=O)=O	-92.0*
N#C/C(=C(\O)c1ccco1)c1ccccn1	-91.4*
CC(C)(C)c1ccc(OCc2ccc(C(=O)NN)o2)cc1	-106.9*
Cc1ccnc(N(C(=O)c2cccs2)C(=O)c2cccs2)c1	-156.7*
O=C(NC1CC1)C1CCN(c2nc3ccccc3s2)CC1	-86.3*
O=C(/C=C/c1ccco1)Oc1cc(Br)cc(/C=N/NC(=O)c2ccccc2O)c1	95.9
O=[N+]([O-])c1cccnc1Oc1ccc(OCc2ccccc2)cc1	-78.7*
Cn1cc(Cl)c(C(=O)Nc2nc3ccc([N+](=O)[O-])cc3s2)n1	-68.0*
Oc1ccc(-c2nc3ccc4ccccc4c3c3c2CCC3)cc1O	-151.2*
CCN(CC)C(=O)Oc1ccc2cc(Br)ccc2c1	-86.8*
COc1ccc(-c2cc3ccc(OCC(C)=O)cc3oc2=O)cc1OC	-124.9*
CC(C)(C)c1ccc(OCCn2ccccc2=O)cc1	-154.3*
CCOC(=O)c1ccc2[nH]c3c(c2c1)CCCC3	-124.2*
CCCCOc1cccc(C(=O)Nc2ccc(NC(=O)c3cccs3)cc2)c1	64.4
O=C(c1ccc2oc(CCc3ccccc3)nc2c1)N1CC[C@H](O)C1	-134.1*
Cc1cc(NC(=O)c2ccccc2)ncc1NC(=O)c1cccs1	-103.2*
COc1ccc(-c2cc(-c3ccccc3O)[nH]n2)cc1OC	-154.4*
COc1ccc2o/c(=N\O)c(C(=O)Nc3ccc(C)cc3)cc2c1	-281.7*
CCCCN1CN=C(Nc2nc3ccccc3o2)NC1	-136.2*
Cn1c(O)c(C=Nc2ccc(Br)cc2)sc1=O	-173.0*
Brc1ccc(/C=N/Nc2ccccc2)cc1	-91.9*
COc1ccc(C(=O)/C=C/C(=O)N(CC(=O)NC2CCCCC2)CC2CCCO2)c(O)c1 (configuration not stated)	73.4
CCOC(=O)c1sc(=NC(=O)c2cccc(Br)c2)n(C)c1C	-188.2*
O=C(/C=C/c1ccco1)NC(=S)Nc1ccccc1O	-120.6*
CCCN1C(=O)c2cccc3c(N4CCCCC4)ccc(c23)C1=O	-83.1*
SMILES	aSyn 5UTR act
C=CCNc1oc(-c2ccc(OC)cc2)nc1C#N	-135.2*
Cc1ccc2nc(-c3ccc(NS(=O)(=O)c4ccc(F)c(F)c4)cc3)sc2c1	-123.8*
O=C(O)CCC(=O)Nc1cccc2cccnc12	-113.8*
CCOc1cc(CNCCCN2CCOCC2)cc(Br)c1OCc1ccccc1Cl	96.4
CN(C)c1ccc(/C=C/C=C2/SC(=S)N(c3ccccc3)C2=O)cc1	-76.0*
O=C(Nc1ccc(-c2cn3ccccc3n2)cc1)c1ccco1	-208.5*
Cc1nc(N2CCN(C(=O)c3ccco3)CC2)c2oc3ccccc3c2n1	-88.8*
Cc1cc(C)cc(NC(=O)CSc2nnc(-c3ccccc3C)o2)c1	-119.3*
CCOC(=O)c1cnn(-c2ncnc3c2cnn3C)c1N	-93.8*
COc1ccc2cc(-c3ccn[nH]3)ccc2c1	-123.7*
S=C(NCc1ccc(Cl)c(Cl)c1)Nc1ccc2c(c1)OCO2	-109.9*
COc1cccc(/C=N/n2cnc3cc(C)c(C)cc32)c1OC	-97.3*
COc1ccc(S(=O)(=O)Nc2ccc(O)c3ccccc23)cc1	-68.4*
Cc1ccc(OCc2cc(C(=O)N3CCN(C)C[C@@H]3c3ccccc3)no2)cc1C	-106.3*
O=C1NC(c2ccc3c(c2)OCO3)Nc2ccccc21 (configuration not stated)	-179.7*
Cc1cccc(NC(=O)c2c(C)nn(-c3ccccc3)c2Cl)c1	-96.5*
N#C/C(=C/c1ccc(N2CCOCC2)o1)c1ccc(Cl)cc1	-285.5*
COc1cc2c(cc1NC(=O)C(C)Sc1cccc[n+]1[O-])oc1ccccc12 (configuration not stated)	-241.2*
CC1CCCC(C)N1/N=C/C=C/c1ccccc1[N+](=O)[O-] (configuration not stated)	-132.7*
COc1ccccc1C(=O)Nc1nnc(-c2ccc(F)cc2)s1	-131.6*
